We go through 20 compounds from PubChem BioAssay (Tox21).

The nature of test [1]: Caspase-3/7 induction in CHO-K1 cells by small molecules, qHTS cell viability counter screen (AID 1346979). Further: nearly all actives have a fitted effect of over 35% in size. Further: potency means the concentration at half of the fitted maximal effect. Summed up: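 Seeding: 1,500 CHO-K1 cells/well. Rest: 5hr, 37C. Treatment: compounds in DMSO, 16hr. Read: CellTiter-Fluor, 1hr, fluorescence.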
Test [2] in a line: Caspase-3/7 induction in CHO-K1 cells by small molecules, qHTS assay (AID 1346980). Further: nearly all actives have a fitted effect of over 15% in size. Further: potency means the concentration at half of the fitted maximal effect. Summed up:
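Wild-type cells were seeded at 1,500 per well and settled 5 hr at 37 C, 5% CO2, then exposed to DMSO-dissolved compounds for 17 hr. Caspase-Glo 3/7 reagent was added, and luminescence was read after 30min at room temperature.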

Test [3] can be described thus: Caspase-3/7 induction in HepG2 cells by small molecules, qHTS cell viability counter screen (AID 1346981). Further: nearly all actives have a fitted effect of over 30% in size. Further: potency means the concentration at half of the fitted maximal effect. Summed up:
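CellTiter-Fluor fluorescence measured viability in the same wells used for Caspase-Glo 3/7. HepG2 (wild type) at 2,000 cells/well were pre-incubated 5 hr, dosed, and given reagent at 16 hr, with 1 hr further at 37C.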

Test [4] has as its target Cytochrome P450 2D6 (Homo sapiens) (UniProt P10635). The test is described as follows: Cytochrome P450 Family 2 Subfamily D Member 6 (CYP2D6) small molecule antagonists: luciferase reporter qHTS assay (AID 1671196). Further: nearly all actives have a fitted effect of over 50% in size. Further: potency means the concentration at half of the fitted maximal effect. Summed up:
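CYP2D6 activity was followed as luminescence from its luciferin product after a 1 h NADPH-driven reaction at room temperature. Enzyme-substrate mix and compound were pre-incubated for 10 min, and the signal was read 20 min after adding detection reagent.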
On the technique in general: In a reporter assay the amount or activity of a reporter protein is the signal.

Test [5] has as its target Cytochrome P450 2C19 (Homo sapiens) (UniProt P33261). As to the kind of experiment: Cytochrome P450 Family 2 Subfamily C Member 19 (CYP2C19) small molecule antagonists: luciferase reporter qHTS assay (AID 1671197). Further: nearly all actives have a fitted effect of over 65% in size. Further: potency means the concentration at half of the fitted maximal effect. Summed up:
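P450-Glo CYP2C19 system: enzyme-substrate mix with compound 10 min at room temperature, then NADPH regeneration solution, 1 h at 37C. Proluciferin-to-luciferin conversion detected by luminescence after 20 min with detection reagent; ketoconazole as positive control.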

The target of test [6] is Cytochrome P450 2C9 (Homo sapiens) (UniProt P11712). The test is described as follows: Cytochrome P450 Family 2 Subfamily C Member 9 (CYP2C9) small molecule antagonists: luciferase reporter qHTS assay (AID 1671198). Further: nearly all actives have a fitted effect of over 50% in size. Further: potency means the concentration at half of the fitted maximal effect. Summed up:
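CYP2C9 activity was measured with a P450-Glo proluciferin substrate. Enzyme–substrate mix was held with compound for 10 min at room temperature, then NADPH regeneration solution was added for 1 h at 37C. Luciferin product was read as luminescence.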

Test [7] concerns the target Nuclear receptor subfamily 1 group I member 2 (Homo sapiens) (UniProt O75469). The test is described as follows: Human pregnane X receptor (PXR) small molecule agonists, qHTS assay (AID 1346982). Further: nearly all actives have a fitted effect of over 35% in size. Further: potency means the concentration at half of the fitted maximal effect. Summed up:
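Agonist mode: luminescence from ONE-Glo after 24 h compound exposure at 37C in HepG2 cells carrying hPXR-responsive CYP3A4 luciferase, plated in charcoal-stripped serum medium 5 h beforehand.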

The target of test [8] is Nuclear receptor subfamily 1 group I member 2 (Rattus norvegicus) (UniProt Q9R1A7). As to the kind of experiment: Rat pregnane X receptor (rPXR) activation by small molecules, qHTS assay (AID 1346983). Further: nearly all actives have a fitted effect of over 20% in size. The note with it: rPXR luciferase reporter cells, One-Glo luminescence, 24 h; stronger effect = higher value. Summed up: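 Cell-based rPXR luciferase reporter assay, 2,000 cells per well, rested 5hr at 37 C before compound addition in DMSO, then 24 hr at 37 C. One-Glo reagent was added and luminescence read after 30 min at room temperature.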
Chain of Nuclear receptor subfamily 1 group I member 2 (Rattus norvegicus) (Q9R1A7 whole entry, looked up): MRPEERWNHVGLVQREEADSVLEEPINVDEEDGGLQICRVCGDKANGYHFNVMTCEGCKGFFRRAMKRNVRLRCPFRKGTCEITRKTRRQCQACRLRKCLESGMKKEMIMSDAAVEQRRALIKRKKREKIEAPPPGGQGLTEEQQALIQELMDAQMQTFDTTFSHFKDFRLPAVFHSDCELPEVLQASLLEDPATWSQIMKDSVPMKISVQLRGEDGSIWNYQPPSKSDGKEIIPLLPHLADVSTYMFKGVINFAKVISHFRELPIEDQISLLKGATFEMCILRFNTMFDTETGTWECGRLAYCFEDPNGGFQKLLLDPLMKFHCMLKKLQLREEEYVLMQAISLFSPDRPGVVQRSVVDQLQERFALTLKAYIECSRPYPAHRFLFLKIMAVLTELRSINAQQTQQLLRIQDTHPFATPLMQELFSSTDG

The target in test [9] is Nuclear receptor subfamily 1 group I member 2 (Homo sapiens) (UniProt O75469). The test is described as follows: CYP3A4 induction through human pregnane X receptor (PXR) by small molecules, qHTS assay (AID 1346984). Further: nearly all actives have a fitted effect of over 40% in size. Summed up:
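Read-out is luminescence after One-Glo addition, following a 3 hr, 37C incubation with Luciferin-IPA CYP3A4 substrate (3uM final). Before that, compounds were on DPX-2 cells (HepG2 co-transfected with PXR element plus CYP3A4-promoter luciferase) for 24 hr at 37C.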
A general note: In qHTS, concentration-response curves come from the screen itself.

Test [10] has the same target. As to the kind of experiment: Human pregnane X receptor (PXR) activation by small molecules, qHTS assay (AID 1346985). Further: nearly all actives have a fitted effect of over 40% in size. Summed up:
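DPX-2 cells (HepG2 co-transfected with a PXR response element and a CYP3A4-promoter luciferase construct) were seeded at 2,000 per well, rested 5 hr at 37C, then exposed to DMSO-dissolved compounds for 24 hr. Activation was read as luciferase luminescence.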

Values joined by “and” are separate entries in the source; they are usually repeats but may differ in a detail not shown here. Equal values may be shown once. Inconclusive results are not listed. Some compounds were tested as several samples or in several runs, with calls that do not always agree. Active and inactive are the calls of the source. The call rests on the fitted dose curve; in most records, active means well fitted curve in the direction sought with a large enough effect in the repeat runs; inconclusive means weak or mixed curves; inactive means no such curve, though single readings can be large; an effect the other way counts as inactive or inconclusive. Starred links: 1 amine or outer side, 2 acyl side, 3 side chain; linkers in the order of their positions; H or OH if unused. Positions of bridges follow the written chain, without caps; N, C: chain ends. Non-standard residues stand in square brackets, D forms with d. Residues, ends and D or L forms follow the SMILES beside them. Chains are numbered I, II in the order given. Actinocin(9to1) = Cc1c2oc3c(C)ccc(C(=O)[*:1])c3nc-2c(C(=O)[*:2])c(N)c1=O; NMeV = CN[C@H](C(=O)O)C(C)C; Sar = CNCC(=O)O
On the % scale 0 is the no-effect control and ±100 the full control effect.

Chain of Nuclear receptor subfamily 1 group I member 2 (Homo sapiens) (O75469 whole entry, looked up): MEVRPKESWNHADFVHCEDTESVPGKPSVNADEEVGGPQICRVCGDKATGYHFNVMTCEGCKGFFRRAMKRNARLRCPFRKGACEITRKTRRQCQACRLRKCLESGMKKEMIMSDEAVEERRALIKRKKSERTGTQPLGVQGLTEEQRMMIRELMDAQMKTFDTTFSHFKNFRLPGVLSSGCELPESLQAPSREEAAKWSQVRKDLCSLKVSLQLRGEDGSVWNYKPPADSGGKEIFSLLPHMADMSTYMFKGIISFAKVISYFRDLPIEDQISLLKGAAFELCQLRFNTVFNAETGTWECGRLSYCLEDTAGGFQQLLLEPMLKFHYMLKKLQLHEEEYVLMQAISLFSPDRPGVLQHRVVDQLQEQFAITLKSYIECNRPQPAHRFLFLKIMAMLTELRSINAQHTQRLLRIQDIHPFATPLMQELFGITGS
Chain of Cytochrome P450 2C9 (Homo sapiens) (P11712 whole entry, looked up): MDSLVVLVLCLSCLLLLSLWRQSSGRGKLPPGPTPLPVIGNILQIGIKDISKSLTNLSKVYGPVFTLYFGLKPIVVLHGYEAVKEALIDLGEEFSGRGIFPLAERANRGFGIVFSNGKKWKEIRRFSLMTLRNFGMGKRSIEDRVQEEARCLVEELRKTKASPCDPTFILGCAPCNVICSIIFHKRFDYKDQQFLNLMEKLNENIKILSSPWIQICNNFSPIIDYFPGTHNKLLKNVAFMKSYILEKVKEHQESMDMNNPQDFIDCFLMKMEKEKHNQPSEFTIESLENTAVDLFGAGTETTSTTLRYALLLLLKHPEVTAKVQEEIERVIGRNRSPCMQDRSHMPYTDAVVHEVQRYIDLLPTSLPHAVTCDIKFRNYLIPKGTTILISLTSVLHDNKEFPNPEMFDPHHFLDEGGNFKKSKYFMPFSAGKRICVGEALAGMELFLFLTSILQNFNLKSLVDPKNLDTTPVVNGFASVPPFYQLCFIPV
Chain of Cytochrome P450 2C19 (Homo sapiens) (P33261 whole entry, looked up): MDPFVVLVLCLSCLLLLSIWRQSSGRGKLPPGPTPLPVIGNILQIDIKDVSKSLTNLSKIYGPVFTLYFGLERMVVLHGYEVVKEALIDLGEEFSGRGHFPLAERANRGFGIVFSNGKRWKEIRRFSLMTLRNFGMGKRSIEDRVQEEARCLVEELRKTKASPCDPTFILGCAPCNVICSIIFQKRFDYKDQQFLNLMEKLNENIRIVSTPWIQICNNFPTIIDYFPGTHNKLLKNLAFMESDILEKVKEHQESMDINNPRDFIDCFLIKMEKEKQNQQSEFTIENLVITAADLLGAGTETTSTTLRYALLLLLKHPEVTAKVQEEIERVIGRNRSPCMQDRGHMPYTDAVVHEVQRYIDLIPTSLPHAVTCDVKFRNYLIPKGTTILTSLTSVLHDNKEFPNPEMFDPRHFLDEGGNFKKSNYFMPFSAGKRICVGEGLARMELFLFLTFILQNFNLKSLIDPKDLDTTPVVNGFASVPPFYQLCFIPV
Chain of Cytochrome P450 2D6 (Homo sapiens) (P10635 whole entry, looked up): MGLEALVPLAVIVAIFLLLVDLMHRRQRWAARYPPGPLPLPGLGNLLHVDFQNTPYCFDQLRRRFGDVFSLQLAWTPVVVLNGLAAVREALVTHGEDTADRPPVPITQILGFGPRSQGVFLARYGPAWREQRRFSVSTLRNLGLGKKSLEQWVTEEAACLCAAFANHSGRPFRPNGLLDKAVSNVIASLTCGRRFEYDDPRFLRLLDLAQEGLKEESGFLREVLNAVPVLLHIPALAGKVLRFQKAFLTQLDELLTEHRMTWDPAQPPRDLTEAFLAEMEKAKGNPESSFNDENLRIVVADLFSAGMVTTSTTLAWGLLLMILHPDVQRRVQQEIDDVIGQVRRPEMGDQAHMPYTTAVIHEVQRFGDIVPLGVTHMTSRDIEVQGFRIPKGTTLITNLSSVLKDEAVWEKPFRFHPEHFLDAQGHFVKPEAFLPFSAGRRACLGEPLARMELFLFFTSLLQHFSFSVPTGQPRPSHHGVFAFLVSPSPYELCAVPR

Consider `Cc1c(O)cccc1C(=O)N[C@@H](CSc1ccccc1)[C@H](O)CN1C[C@H]2CCCC[C@H]2C[C@H]1C(=O)NC(C)(C)C`, for which the Potency in test [1] is 5.95 µM (active) and 10.6 µM (active); in test [3], 11.9 µM (active) and 13.3 µM (active); in test [4] it was 8.71 µM (active) and 15.5 µM (active); in [5] it was 9.77 µM (active); in test [6] it was 19.5 µM (active) and 24.5 µM (active). The Potency result in test [2] is “inactive”.

Turning to `CC(=O)OCCOCCOCCOC(C)=O`, the Potency entry in test [1], in test [2], in test [3], in test [7], in test [4] and in [6] was “inactive” throughout. Moreover, in test [5], the Potency is 78.7 µM (active) and inactive.

`O=C(O)c1cn(-c2ccc(F)cc2)c2cc(N3CCNCC3)c(F)cc2c1=O`: the Potency result in test [1], in [2], in test [3], in test [4], in [5] and in test [6] was “inactive” in each case. Moreover, the max activation in [8] was -0.0913% (inactive).

Turning to `C1COC(NC(C2CC2)C2CC2)=N1`, the Potency entry in [1], in test [2], in [3], in test [7], in [5] and in test [6] was “inactive” throughout. Also, in [4], the Potency was 15.5 µM (active).

For `CCCCN(CCO)CCCC`, the Potency result in [1], in test [2] and in [3] was “inactive” each time. Besides, the Potency in test [4] was 36.4 µM (active).

In the case of `CC1COC(=O)O1` (stereo unspecified), the Potency entry in test [1], in [2], in test [3], in test [7], in test [4] and in test [5] was “inactive” each time. For the same compound, the Potency entry in [6] is “inactive”.

As to `N[C@@H]1CONC1=O`, the Potency entry in [1], in [2], in [7], in test [9], in [10] and in test [4] was “inactive” each time. Besides, the Potency result in test [5] and in [6] was “inactive” throughout. In test [8], the max activation was -2.48% (inactive).

On to `O=Cc1ccc(Cl)cc1`, for which the Potency result in test [1], in [2], in test [3], in test [7] and in [6] was “inactive” in each case.

For the compound `CCOC(=O)C(C)C(C)=O` (stereo unspecified), the Potency entry in [1], in test [2], in test [3], in test [7], in [4] and in test [5] was “inactive” throughout. Moreover, the Potency result in [6] is “inactive”.

Regarding `CC(C)CCOCc1ccccc1`, the Potency result in test [1], in test [2], in [3], in test [7], in test [4] and in test [5] was “inactive” each time. Also, the Potency result in test [6] was “inactive”.

`CCC[C@H](N[C@@H](C)C(=O)N1[C@H](C(=O)O)C[C@@H]2CCCC[C@@H]21)C(=O)OCC`: the Potency entry in test [1], in [2], in test [3], in [7], in test [4] and in test [5] was “inactive” each time. For the same compound, in test [6], the Potency entry was “inactive”.

On to `CC(C)(C)NC(=O)[C@@H]1CN(Cc2cccnc2)CCN1C[C@@H](O)C[C@@H](Cc1ccccc1)C(=O)N[C@H]1c2ccccc2C[C@H]1O`, for which the Potency result in test [1], in [2] and in test [3] was “inactive” each time. In addition, the max activation in test [8] is 4.92% (inactive).

In the case of `CCN(CC)C(=S)SSC(=S)N(CC)CC`, the Potency was 137 nM (active) and 62.6 nM (active) and 376 nM (active) in test [1]; 15.7 µM (active) and 10.6 µM (active) in test [7]; 32.5 µM (active) in test [4]; 6.33 µM (active) and 4.21 µM (active) and 4.36 µM (active) in [6]. Also, the Potency result in [2] and in test [3] was “inactive” throughout.

With `Cc1c2oc3c(C)ccc(C(=O)N[C@@H]4C(=O)N[C@H](C(C)C)C(=O)N5CCC[C@H]5C(=O)N(C)CC(=O)N(C)[C@@H](C(C)C)C(=O)O[C@@H]4C)c3nc-2c(C(=O)N[C@@H]2C(=O)N[C@H](C(C)C)C(=O)N3CCC[C@H]3C(=O)N(C)CC(=O)N(C)[C@@H](C(C)C)C(=O)O[C@@H]2C)c(N)c1=O` (I: T[dV]P[Sar][NMeV] / II: T[dV]P[Sar][NMeV]; ester I:1-I:C, II:1-II:C; linker I:N-II:N via Actinocin(9to1)), the Potency is 375 nM (active) and 188 nM (active) in test [1]; 188 nM (active) and 335 nM (active) in [2]. In addition, the Potency result in [7], in [9], in test [10], in [4], in test [5] and in [6] was “inactive” throughout.

In the case of `CC(=O)C1=C(C)[C@@H]2C[C@@]3(C1)[C@H](C)CC[C@H]3C2(C)C`, the Potency result in [1], in test [2], in test [3] and in [4] was “inactive” each time. Besides, the Potency in test [5] was 93.5 µM (active) and 39.9 µM (active).

For the compound `CC1=CC(=O)c2ccccc2C1=O`, the Potency in test [1] was 24.3 µM (active) and 21.1 µM (active); in [3], 68.6 µM (active) and inactive; in [4] it was 31.7 µM (active); in test [5] it was 14.2 µM (active) and 15.5 µM (active); in test [6], 22.4 µM (active) and 13.8 µM (active). Besides, the Potency entry in test [2] was “inactive”.

`CC(=O)OCC1=C(C(=O)O)N2C(=O)[C@@H](NC(=O)Cc3cccs3)[C@H]2SC1`: the Potency entry in test [1], in test [2], in test [7], in test [9], in [10] and in test [4] was “inactive” in each case. Further, the Potency result in test [5] is “inactive”. Further, the max activation in test [8] is -1.19% (inactive).

For the compound `C=CC(=O)OCCCCCCCC`, the Potency result in test [1], in test [2], in test [7], in [4], in [5] and in test [6] was “inactive” throughout.

As to `COc1ccc(Cc2cnc(N)nc2N)cc1OC`, the Potency entry in test [2], in [3], in test [7], in [9], in test [10] and in test [4] was “inactive” each time. Also, the Potency entry in [5] and in test [6] was “inactive” in each case. In addition, in [8], the max activation was 10.3% (inactive).

As to `O=Nc1ccc(Nc2ccccc2)cc1`, the Potency is 7.74 µM (active) and 13.7 µM (active) in test [1]; 61.4 µM (active) and 48.6 µM (active) in test [7]; 28.4 µM (active) and 35.6 µM (active) in test [4]; 5.67 µM (active) and 8.94 µM (active) in test [5]; 14.2 µM (active) and 28.3 µM (active) in test [6]. In addition, in test [2], the Potency entry was “inactive”.
